Assay outcomes: PubChem, several laboratories
Mtb BioA inh – M. tuberculosis BioA enzyme inhibitors, primary screen, biochemical, plate reader, single point, HTS. 360,000 compounds, 0.096% hits. purified M. tuberculosis BioA enzyme. 7,8-diaminopelargonic acid synthase BioA (Mycobacterium tuberculosis). inhibition, % at 9.99 µM. AID 602481, 2012; in the data active = inhibition above about 40%
GDH-TPI counter-1 – GDH-TPI coupling enzyme inhibitors, primary screen, artefact control for M. tuberculosis FBA inhibitor project, biochemical, absorbance, full deck; GDH-TPI coupled enzyme counterscreen, NADH absorbance; inhibition, % at 4.8 µM; 360,000 compounds, 1.2% hits; AID 588335, 2011; in the data active = inhibition above about 30%
BH1578 lux ind – inducers of Vibrio cholerae quorum light production without autoinducers, primary screen, BH1578 luxS cqsA deficient, single point. V. cholerae BH1578 lux reporter, luminescence, 6 h. AID 588436, 2011. activation, % at 18.7 µM. 350,000 compounds, 0.16% hits; in the data active = activation mostly above about 9.7%, no sharp cut-off
Mtb FBA inh – Mtb FBA enzyme inhibitors, primary screen, biochemical, fluorescence, strain H37Rv; Fructose-bisphosphate aldolase (Mycobacterium tuberculosis (strain ATCC 25618 / H37Rv)), …; purified M. tuberculosis FBA, fluorescence read-out; inhibition, % at 1 µM; 360,000 compounds, 2.3% hits
Target sequence (P9WQA3 whole entry, looked up): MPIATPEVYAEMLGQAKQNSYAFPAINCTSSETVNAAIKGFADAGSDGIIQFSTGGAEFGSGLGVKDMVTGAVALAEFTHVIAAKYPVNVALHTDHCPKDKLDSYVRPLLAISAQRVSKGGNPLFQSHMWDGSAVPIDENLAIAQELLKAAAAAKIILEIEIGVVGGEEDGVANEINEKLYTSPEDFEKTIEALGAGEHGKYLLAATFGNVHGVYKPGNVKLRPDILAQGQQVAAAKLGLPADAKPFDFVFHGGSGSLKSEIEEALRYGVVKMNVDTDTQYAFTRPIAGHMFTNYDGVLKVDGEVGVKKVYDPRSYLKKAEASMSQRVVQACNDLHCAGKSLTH
Mtb FBA confirm – M. tuberculosis aldolase blockers, biochemical, fluorescence, strain H37Rv, confirmation; inhibition, % at 1 µM; purified M. tuberculosis FBA, fluorescence read-out; 5,600 compounds, 78% hits; shares compounds with Mtb FBA inh; AID 651616, 2012
GDH-TPI counter-2 – GDH-TPI coupling enzyme inhibitors, artefact control for M. tuberculosis FBA inhibitor project, biochemical, fluorescence, high throughput; 5,600 compounds, 81% hits; shares compounds with Mtb FBA inh; AID 652141, 2013; inhibition, % at 1 µM; GDH-TPI coupled enzyme counterscreen; in the data active = inhibition above about 10%
GDH-TPI DR – GDH-TPI coupling enzyme inhibitors, dose response, artefact control for M. tuberculosis FBA inhibitor project, biochemical, fluorescence, IC50 | shares compounds with Mtb FBA inh | GDH-TPI coupled enzyme assay, artifact counterscreen | IC50, µM | 170 compounds, 79% hits; call rule not given here
A number is an active result. Most compounds without a hit are left out; they make up all but 3% or so of the library. Rule as the data show it, unless noted: active = inhibition above about 27%; inactive = the rest.

Results for O=C(CC(=O)c1ccccc1)c1ccccc1 ?
Mtb BioA inh: inactive; GDH-TPI counter-1: inactive; BH1578 lux ind: inactive; Mtb FBA inh: inactive

What do the screens show for `CCCCN(CCCNC(=O)C1CCCN(S(=O)(=O)CCC)C1)Cc1ccccc1` (stereo unspecified)?
Mtb BioA inh: inactive; GDH-TPI counter-1: inactive; BH1578 lux ind: inactive; Mtb FBA inh: inactive

Results for COc1cccc2sc(Nc3nnc(-c4ccc(F)cc4)o3)nc12 ?
Mtb BioA inh: inactive; GDH-TPI counter-1: 40.4; BH1578 lux ind: inactive; Mtb FBA inh: 49.2; Mtb FBA confirm: active; GDH-TPI counter-2: active

Results for S=c1[nH]c(-c2ccccc2)cn1/N=C/c1cccc2ccccc12 ?
GDH-TPI counter-1: inactive; BH1578 lux ind: inactive; Mtb FBA inh: 33; Mtb FBA confirm: inactive; GDH-TPI counter-2: inactive; GDH-TPI DR: inactive

What do the screens show for `CC(C)n1c(O)c(/C=C2\C=NN=C2c2ccccc2)sc1=S`?
GDH-TPI counter-1: inactive; BH1578 lux ind: inactive; Mtb FBA inh: 56; Mtb FBA confirm: 199; GDH-TPI counter-2: 135

How did CO[C@H]1CN(C)C(=O)c2cc(NS(=O)(=O)c3ccc(C)cc3)ccc2OC[C@@H](C)NC[C@H]1C do in these assays?
Mtb BioA inh: inactive

What do the screens show for `CCC(C)NC(=O)c1c(N)n(CCCOC)c2nc3ccccc3nc12` (stereo unspecified)?
Mtb BioA inh: inactive; GDH-TPI counter-1: inactive; BH1578 lux ind: inactive; Mtb FBA inh: 94; Mtb FBA confirm: active; GDH-TPI counter-2: active

Results for COc1ccc(C2CC(c3ccccc3OC(C)=O)=NN2C(C)=O)cc1 (stereo unspecified) ?
GDH-TPI counter-1: inactive; BH1578 lux ind: inactive; Mtb FBA inh: 50; Mtb FBA confirm: 109; GDH-TPI counter-2: 75

Results for CCN1CCN(Cc2cc(=O)oc3cc(C)cc(C)c23)CC1 ?
Mtb BioA inh: inactive; GDH-TPI counter-1: inactive; BH1578 lux ind: inactive; Mtb FBA inh: inactive

Results for CCOC(=O)c1sc2nc(N3CCOCC3)c3c(c2c1N)CC(C)(C)N(C)C3 ?
Mtb BioA inh: inactive; GDH-TPI counter-1: inactive; BH1578 lux ind: inactive; Mtb FBA inh: 58.9; Mtb FBA confirm: inactive; GDH-TPI counter-2: inactive

What do the screens show for `COc1ccc(S(=O)(=O)N[C@@H]2CC[C@@H](CCNC(=O)c3ccccc3F)O[C@@H]2CO)cc1`?
Mtb BioA inh: inactive

How did C[C@H](CO)N1C[C@H](C)[C@H](CN(C)C(=O)Nc2ccc(F)cc2)OCCCC[C@H](C)Oc2ccc(NS(=O)(=O)c3cn(C)cn3)cc2C1=O do in these assays?
Mtb BioA inh: inactive

What do the screens show for `C[C@H](CO)N1C[C@H](C)[C@@H](CN(C)C(=O)Nc2cc(F)ccc2F)Oc2cc(-c3cccc(F)c3)ccc2S1(=O)=O`?
Mtb BioA inh: inactive

What do the screens show for `O=C(Nc1cccc2ccccc12)N1CCN(c2ncccn2)CC1`?
GDH-TPI counter-1: inactive; BH1578 lux ind: inactive; Mtb FBA inh: 50; Mtb FBA confirm: active; GDH-TPI counter-2: active

Results for COc1cc2c(cc1OC)CN(Cc1ccccc1)CC2 ?
Mtb BioA inh: inactive; GDH-TPI counter-1: inactive; BH1578 lux ind: inactive; Mtb FBA inh: inactive

How did OCCNc1c2ccccc2nc2ccccc12 do in these assays?
GDH-TPI counter-1: inactive; BH1578 lux ind: inactive; Mtb FBA inh: 60; Mtb FBA confirm: 62; GDH-TPI counter-2: 34

Results for Cn1cnc(S(=O)(=O)N[C@@H]2C=C[C@@H](CC(=O)N3CCN(c4ccccc4)CC3)O[C@@H]2CO)c1 ?
Mtb BioA inh: inactive

What do the screens show for `CCOC(=O)N1CCN(c2c(-c3ccc(C(C)C)cc3)c(=O)c2=O)CC1`?
Mtb BioA inh: inactive; GDH-TPI counter-1: inactive; Mtb FBA inh: inactive

How did Cc1ccc(S(=O)(=O)N(C)C[C@H]2Oc3ccc(NS(=O)(=O)c4ccccc4)cc3C(=O)N([C@H](C)CO)C[C@H]2C)cc1 do in these assays?
Mtb BioA inh: inactive

What do the screens show for `O=C(NCC[C@@H]1CC[C@H](NC(=O)C2CCCCC2)[C@H](CO)O1)c1cc(Cl)cc(Cl)c1`?
Mtb BioA inh: inactive

Results for COc1ccc(-c2cc(=O)c3cc(F)ccc3[nH]2)cc1 ?
Mtb BioA inh: inactive; GDH-TPI counter-1: inactive; BH1578 lux ind: inactive; Mtb FBA inh: 31; Mtb FBA confirm: 126; GDH-TPI counter-2: 98

How did CC(C)NC(=O)Nc1cccc2c1O[C@H](CN(C)S(=O)(=O)c1ccccc1)[C@@H](C)CN([C@H](C)CO)C2=O do in these assays?
Mtb BioA inh: inactive; GDH-TPI counter-1: inactive; BH1578 lux ind: inactive; Mtb FBA inh: 39; Mtb FBA confirm: 59; GDH-TPI counter-2: 61

What do the screens show for `Cc1ccc2oc(-c3cccc(N)c3)nc2c1`?
Mtb BioA inh: inactive; GDH-TPI counter-1: inactive; BH1578 lux ind: inactive; Mtb FBA inh: 78; Mtb FBA confirm: 63; GDH-TPI counter-2: 58

What do the screens show for `CS(=O)(=O)Nc1ccc2c(c1)[C@H]1C[C@@H](CC(=O)NCC(F)(F)F)O[C@H](CO)[C@H]1O2`?
Mtb BioA inh: inactive

How did Cc1noc(C)c1S(=O)(=O)Nc1ccc2c(c1)C(=O)N([C@@H](C)CO)C[C@@H](C)[C@H](CN(C)C(=O)Nc1ccccc1)OCCCC[C@@H](C)O2 do in these assays?
Mtb BioA inh: inactive

What do the screens show for `CCn1c2ccccc2c2cc(/C=N/NC(=O)c3cc(O)cc(O)c3)ccc21`?
Mtb BioA inh: inactive; GDH-TPI counter-1: inactive; BH1578 lux ind: inactive; Mtb FBA inh: inactive

How did COc1ccccc1NC(=O)N1CCCC1C(=O)Nc1ccc2c(c1)OCO2 (stereo unspecified) do in these assays?
Mtb BioA inh: inactive; GDH-TPI counter-1: inactive; BH1578 lux ind: inactive; Mtb FBA inh: 28; Mtb FBA confirm: 99; GDH-TPI counter-2: 86

Results for Cc1ccc(S(=O)(=O)Nc2cccc3c2O[C@@H](CN(C)C(=O)NC(C)C)[C@H](C)CN([C@H](C)CO)C3=O)cc1 ?
Mtb BioA inh: inactive

How did C[C@H](CO)N1C[C@H](C)[C@@H](CN(C)Cc2ccc(C(=O)O)cc2)Oc2ccc(NC(=O)CCC(F)(F)F)cc2C1=O do in these assays?
Mtb BioA inh: inactive

What do the screens show for `COC(=O)c1cnn(-c2ccc(Cl)cc2)c1/C=N/NC(N)=S`?
Mtb BioA inh: inactive; GDH-TPI counter-1: inactive; BH1578 lux ind: inactive; Mtb FBA inh: 45; Mtb FBA confirm: 67; GDH-TPI counter-2: 35

Results for COc1ccc(Cl)cc1-c1nc(SCC(=O)NC(C)(C)C)n[nH]1 ?
GDH-TPI counter-1: inactive; BH1578 lux ind: inactive; Mtb FBA inh: 28.5; Mtb FBA confirm: 100.2; GDH-TPI counter-2: 93.5
